Where “and” joins values, the source holds several entries; their conditions need not be identical. Identical values can stand only once. Results filed as inconclusive are left out. Entries that show only a call come without a potency. Calls of active or inactive are those of the source. Calls follow the shape of the full dose curve.
Potency is read from the fitted curve at half-maximal effect.

The first experiment can be described thus: Primary qHTS to identify inhibitors of SARS-CoV-2 cell entry (AID 1645846). Also: nearly all actives have a fitted effect of over 45% in size. The note with it: SARS-CoV-2 pseudovirus cell entry assay, luminescence; activity change, negative = inhibition: at 57.1 µM (top of the series) unless noted; series mostly up to 57.1 µM. The text has this: Assay Provider: Wei Zheng, Ph.D.
National Center for Advancing Translational Sciences, National Institute of Health, Rockville, MD.
SARS-CoV-2 spike protein, within the viral envelope, mediates viral attachment and infection of host cells. The SARS-CoV-2 spike protein specifically binds to the host receptor ACE2 (Angiotensin-converting enzyme 2). This interaction promotes endocytosis of the viral particle, additional events lead to viral-host cell membrane fusion and release of the viral contents, allowing viral replication.
While SARS-CoV-2 requires BSL-3 facilities for live virus work, pseudotyped partices (PP) that incorporate SARS-CoV-2 spike proteins without replication elements could facilitate studies on viral entry mechanisms in a BSL-2 setting. This PP cell entry assay could also enable screening of small molecule compound libraries in BSL-2 setting to identify inhibitors of SARS-CoV-2 cell entry.
PROTOCOL TABLE (format as described by Inglese J, Shamu CE and Guy RK. 2007)
SEQUENCE No. (e.g., 1, 2, 3, etc.); […] (e.g., Cells, Incubation, Reagent, etc.); VALUE and DESCRIPTION.
1. Cells. Seed 1500 HEK293-ACE2 cells (Expi293F with stable expression of human ACE2) in 2 uL/well media (DMEM, 10% FBS, 1x L-glutamine, 1x Pen/Strep, 1 ug/ml puromycin) in white 1536-well assay plates (Greiner #782073).
2. Incubation. Incubate at 37C with 5% CO2 overnight (~16 h).
3. Compounds. Dispense 23 nL/well compounds in DMSO via pin transfer.
4. Incubation. Incubate for 1 hr at 37C 5% CO2.
5. Reagent. Dispense 2 uL/well of SARS-CoV-2-S pseudotyped particles. [a] PPs are produced with murine leukemia virus pseudotyping. [b] SARS-CoV-2-S is Wuhan-Hu-1 sequence (BEI #NR-52420) with C-terminal 19 amino acid truncation.
6. Centrifuge. […]
7. Incubation. Incubate at for 48 hr at 37C 5% CO2
8. Centrifuge. Remove supernatant with gentle centrifugation using a Blue Washer (BlueCat Bio).
9. Reagent. Dispense 4 uL/well of Bright-Glo Luciferase detection reagent (Promega #E2620).
10. Incubation. Incubate for 5 min at room temperature.
11. Detection. Read luminescence signal (Viewlux plate reader, PerkinElmer). Data was normalized with wells containing SARS-CoV-2-S PP as 100%, and wells containing bald PP (no fusion protein) as 0%.
(In general: qHTS replaces the single test concentration by a dilution series.)
With `CCCCOC(=O)c1ccc(N)cc1`, the call was inactive.

Turning to `Nc1ncnc2nc[nH]c12`, the result was inactive.

With `COc1c2c(cc3c1OCO3)CCN(C)C2`, the activity change, negative = inhibition is -9.9%.

With `CCCOC(=O)c1ccccc1`, the call was inactive.

For `Cc1cc(C)c(NC(=O)CN(CC(=O)O)CC(=O)O)c(C)c1Br`, the activity change, negative = inhibition was -26.2%.

Consider `CCCCCCCC(=O)OCC(COC(=O)CCCCCCC)OC(=O)CCCCCCC`, for which the compound was called inactive.

As for `COc1cc(/C=C/C(=O)O[C@H]2CC[C@]34C[C@]35CC[C@]3(C)[C@@H]([C@H](C)CCC=C(C)C)CC[C@@]3(C)[C@@H]5CC[C@H]4C2(C)C)ccc1O`, the compound was called inactive.

Turning to `CC[C@H](C)[C@H](N)C(=O)O`, the call was inactive.

In the case of `O=C(OCc1ccccc1)c1ccccc1`, the compound was classed as inactive.

Take `Cc1ccc(-c2ncc(Cl)cc2-c2ccc(S(C)(=O)=O)cc2)cn1`: the compound was called inactive.

On to `O=c1[nH]cnc2[nH]ncc12`, for which the activity change, negative = inhibition was -11.8% [at 114 µM] and the “outcome” value is “inactive; activator”.

For the compound `CCOC(=O)[C@H](CCc1ccccc1)N[C@@H](C)C(=O)N1CCC[C@H]1C(=O)O`, the activity change, negative = inhibition is -3.71% and -6.05%.

Turning to `CCC[C@@H]1C[C@@H](C(=O)N[C@@H]([C@H]2O[C@H](SC)[C@H](O)[C@@H](O)[C@H]2O)[C@@H](C)O)N(C)C1`, the outcome was inactive.

On to `C[C@](O)(CS(=O)(=O)c1ccc(F)cc1)C(=O)Nc1ccc(C#N)c(C(F)(F)F)c1`, for which the activity change, negative = inhibition was -4.4%.

With `CCCCCCCCCCCCCCCCO`, the activity change, negative = inhibition is -7.94%.

`CCC(=O)c1c(O)cc(O)cc1O`: the activity change, negative = inhibition was -5.3%.

With `NS(=O)(=O)c1cc(C(=O)O)cc(N2CCCC2)c1Oc1ccccc1`, the result was inactive.

On to `CCO/C([O-])=N/c1c[n+](N2CCOCC2)no1`, for which the compound was classed as inactive.

Regarding `O=C(O)c1cc(N=Nc2ccc(O)c(C(=O)O)c2)ccc1O`, the activity change, negative = inhibition is -12.7%.

For the compound `O=c1[nH]c(=O)n([C@H]2C[C@H](O)[C@@H](CO)O2)cc1F`, the activity change, negative = inhibition is -90.3% and -94.8%.

Regarding `Clc1ccc2nsnc2c1NC1=NCCN1`, the compound was classed as inactive and the activity change, negative = inhibition was -13.9%.

Take `CC(=O)S[C@@H]1CC2=CC(=O)CC[C@]2(C)[C@H]2CC[C@@]3(C)[C@@H](CC[C@@]34CCC(=O)O4)[C@H]12`: the activity change, negative = inhibition is -11%.

Turning to `COc1cc(C(=O)NS(=O)(=O)c2ccccc2C)ccc1Cc1cn(C)c2ccc(NC(=O)OC3CCCC3)cc12`, the Potency result was “inactive”.

`CCOC(=O)O[C@]1(C(=O)OCCl)CC[C@H]2[C@@H]3CCC4=CC(=O)C=C[C@]4(C)[C@H]3[C@@H](O)C[C@@]21C`: the call was inactive.

For `C[C@@H]1O[C@@H](OC[C@H]2O[C@@H](Oc3c(-c4ccc(O)c(O)c4)oc4cc(O)cc(O)c4c3=O)[C@H](O)[C@@H](O)[C@@H]2O)[C@H](O)[C@H](O)[C@H]1O`, the compound was classed as inactive.

On to `CN1CCN(C(c2ccccc2)c2ccc(Cl)cc2)CC1` (stereo not given), for which the Potency was 10 µM (active).

On to `O=C1c2ccccc2C(=O)c2ccccc21`, for which the “outcome” value was “inactive [at 27.1 µM]”.

For the compound `CC(C)Cn1cnc2c(N)nc3ccccc3c21`, the activity change, negative = inhibition amounted to 0.431% [at 27.1 µM] and the “outcome” value was “inactive [at 27.1 µM]”.

Consider `COP(=S)(OC)SCN1C(=O)c2ccccc2C1=O`, for which the call was inactive.

In the case of `COc1ccc(C(=O)c2ccccc2O)c(O)c1`, the compound was called inactive.

For the compound `Cc1cc(NS(=O)(=O)c2ccc(N)cc2)no1`, the outcome was inactive.

For `Cc1c[nH]c2ccccc12`, the activity change, negative = inhibition was -24.2%.

Turning to `CNC(=O)c1c(I)c(NC(C)=O)c(I)c(C(=O)O)c1I`, the compound was called inactive.

Regarding `CO[C@@H]1[C@@H](OC(N)=O)[C@@H](O)[C@H](Oc2ccc3c(O)c(NC(=O)c4ccc(O)c(CC=C(C)C)c4)c(=O)oc3c2C)OC1(C)C`, the compound was classed as inactive and the activity change, negative = inhibition worked out at 0.81%.

Staying with this experiment, now noted: SARS-CoV-2 pseudovirus cell entry assay, luminescence; at 57.1 µM (top of the series).
Take `Cc1ncc([N+](=O)[O-])n1CC(C)O` (stereo not given): the activity change, negative = inhibition is -6.83%.

The same experiment, now with this note: SARS-CoV-2 pseudovirus cell entry assay, luminescence; at 114 µM (top of the series).
As for `Cc1ncc([N+](=O)[O-])n1CC(C)O` (stereo not given), the activity change, negative = inhibition was -38.4%.

The values above are taken from PubChem BioAssay (NCATS).
